Test results reported in PubChem BioAssay (NCATS).
Records with an inconclusive call do not appear. Active and inactive are the calls of the source. Unless noted, calls follow the shape of the dose curve; as a rule, active = well fitted curve in the direction sought with a large enough effect; inconclusive = small, poorly fitted or top-dose-only effect, or another doubt; inactive = no such curve, though single readings can be large; an effect the other way counts as inactive or inconclusive.

Columns and labels:
[1] = Cell Viability - BJ (AID 421; calls by dose curve;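 also: potency is read from the fitted curve at half-maximal effect; cells exposed to compound for 40 hours at 37 °C before readout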); conditions: BJ fibroblast viability, qHTS
How it was run: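 Cytotoxicity in human BJ foreskin fibroblasts is scored as loss of cellular ATP after a 40-hour exposure, measured by luciferase luminescence. Controls are DMSO and 100 uM tamoxifen.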

[2] = Cell Viability - Jurkat (AID 426;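 active = dose-dependent loss of cell ATP signal giving a full or clear fitted curve, ranked by lower potency value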; also: potency is read from the fitted curve at half-maximal effect); conditions: qHTS
How it was run: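 Jurkat (Clone E6-1) cells, 5000/well in complete medium, exposed to compounds for 40 hr at 37C; intracellular ATP measured by CellTiter-Glo luminescence after 20 min at room temperature. AC50 from Hill fits.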

[3] = Cell Viability - Hek293 (AID 427;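 active = compounds whose dose-response curve shows a full or clear partial loss of cell viability, called from curve shape rather than a numeric limit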;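 also: potency is read from the fitted curve at half-maximal effect; cells exposed to compound for 40 hours at 37 °C before reading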); conditions: qHTS
How it was run: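 qHTS, human embryonic kidney (adenovirus-transformed) cells; 40 hr cpd, 37 °C; CellTiter-Glo ATP luminescence. Norm: DMSO = 0, 100 uM tamoxifen = 100% inhibition. Hill-fit AC50.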

[4] = Cell Viability - HepG2 (AID 433; calls by dose curve;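 also: potency is read from the fitted curve at half-maximal effect; potency for ATP loss meaning cytotoxicity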); conditions: qHTS
How it was run: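 HepG2 cells, 1500 per well, treated 40 hr at 37 °C in complete medium; viability from intracellular ATP by CellTiter-Glo luminescence. Normalized to DMSO and 100 uM tamoxifen; AC50 from Hill fit of qHTS concentration-response.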

[5] = Cell Viability - MRC5 (AID 434; calls by dose curve;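 also: potency is read from the fitted curve at half-maximal effect; potency reflects cytotoxicity seen as loss of intracellular ATP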); conditions: MRC5 lung fibroblast viability, qHTS
How it was run: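 MRC5 normal human lung fibroblasts (1500/well) were treated with compounds for 40 hr at 37 °C in complete medium, and viable cells were measured as intracellular ATP by CellTiter-Glo luminescence. AC50 came from Hill fits, normalized to DMSO and 100 uM tamoxifen.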

[6] = Cell Viability - SK-N-SH (AID 435; calls by dose curve;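 also: potency is read from the fitted curve at half-maximal effect; compound exposure lasted 40 h at 37 °C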); conditions: SK-N-SH neuroblastoma cell viability qHTS
How it was run: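 SK-N-SH neuroblastoma cells (1500/well) treated 40 h at 37 °C in complete medium; viability read as cellular ATP by CellTiter-Glo luminescence. Normalized to DMSO and 100 uM tamoxifen; AC50 from Hill fits of qHTS concentration-response.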

[7] = Cell Viability - HUV-EC-C (AID 542); conditions: HUV-EC-C endothelial cell viability, qHTS; series mostly up to 92.2 µM; also: % is scaled to controls: 0 for no effect and ±100 for the full control effect; nearly all actives have a fitted effect of over 35% in size
How it was run: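 HUV-EC-C human vascular endothelial cells, 1000/well, exposed to compound for 40 hr at 37 °C in complete medium. Intracellular ATP was read by CellTiter-Glo luminescence. AC50 came from Hill-equation fits of concentration-response data.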

[8] = Cellular Toxicity (caspase-3) HepG2 (AID 654); conditions: HepG2 caspase-3 activation, luminescence, 0% = DMSO only, 100% = tamoxifen; series mostly up to 92.2 µM;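 also: cells exposed to compound for 16 hours before reading; 0% = DMSO alone and 100% = caspase signal from 100 µM tamoxifen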
How it was run: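 HepG2 cells (1500/well) were treated 16 h at 37 °C in complete medium, then caspase 3/7 activity was read by Caspase-Glo luminescence. Data were normalized to DMSO and 100 uM tamoxifen; AC50 came from Hill-equation fits of qHTS concentration-response.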

[9] = Cellular Toxicity (caspase-3) HUV-EC-C (AID 656); conditions: HUV-EC-C cells, caspase-3 activation (apoptosis), vehicle = 0, 100 µM tamoxifen = 100%; series mostly up to 92.2 µM
How it was run: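 HUV-EC-C cells (1000/well) in complete medium, compound-treated 16 h at 37 °C; caspase-3/7 activity read by Caspase-Glo 3/7 luminescence. Normalized to DMSO (basal) and 100 uM tamoxifen (100%); AC50 from Hill-equation concentration-response fits.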

[10] = Cellular Toxicity (caspase-3) BJ (AID 658); conditions: BJ fibroblasts, luminescence, normalized: DMSO 0%, staurosporine 100%; series mostly up to 91.7 µM
How it was run: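 Luminescent aminoluciferin-substrate cleavage reports caspase 3/7 activity in normal human BJ fibroblasts after 16 hr compound exposure at 37 °C. Normalized to DMSO (basal) and 10 uM staurosporine (100%); AC50 from Hill fit of concentration-response.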

[11] = Cellular Toxicity (caspase-3) Mesangial (AID 660); conditions: mesangial cells, normalized: DMSO 0%, 100 µM tamoxifen 100%; series mostly up to 91.7 µM;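 also: cells exposed to compound for 16 h before the caspase read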
How it was run: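 Human renal glomerular mesangial cells, 1000/well, 5 h at 37 C before 16 h compound treatment. Caspase-Glo 3/7 luminescence after 20 min; normalized to DMSO and 100 uM tamoxifen, AC50 from Hill fit.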

[12] = Cellular Toxicity (caspase-3) SK-N-SH (AID 661); conditions: SK-N-SH caspase-3 activation, qHTS; series mostly up to 91.7 µM
How it was run: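 Human SK-N-SH neuroblastoma cells, 1500/well, were exposed to compounds for 16 hours at 37 °C. Caspase-Glo 3/7 luminescence was normalized to DMSO (basal) and 10 uM staurosporine (100%), and AC50 came from a Hill fit.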

[13] = Cellular Toxicity (caspase-3) H-4-II-E (AID 663); conditions: H-4-II-E rat hepatoma; Potency: caspase-3 activation; series mostly up to 92.2 µM;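 also: cells exposed to compound for 16 hr before readout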
How it was run: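 Luminescence from caspase-cleaved aminoluciferin substrate, read 20 min after reagent addition, reports caspase 3/7 activation in rat H-4-II-E cells after 16 hr compound exposure. Normalized to DMSO (basal) and 100 uM tamoxifen (100%); AC50 from Hill fits.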

[14] = Cellular Toxicity (caspase-3) N2a (AID 665); conditions: N2a cells, luminescence, normalized: DMSO 0%, 10 µM staurosporine 100%; series mostly up to 92.2 µM;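 also: compound exposure lasted 16 h at 37 °C before readout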
How it was run: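 Mouse N2a neuroblastoma cells, 1500 per well, treated 16 h at 37 °C in complete medium; caspase-3/7 activity by Caspase-Glo luminescence after 1 h. Normalized to DMSO and 10 uM staurosporine; AC50 from Hill fits.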

[15] = Cell Viability - LYMP1-002 - Assay at 16 hr (AID 948); conditions: LYMP1-002 lymphoblastoid cell viability; series mostly up to 92.2 µM;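 also: 0% = DMSO alone and full effect = 92 µM tetraoctylammonium bromide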
How it was run: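 LYMP1-002 human lymphoblastoid cells, 2500/well, were treated with compounds for 16 hr at 37 C in complete medium. Viability was read as intracellular ATP by CellTiter-Glo luminescence, and AC50 was derived from a Hill fit to concentration-response data.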

[16] = MultiTox-Fluor Cytotoxicity Assay - LYMP1-003 - Dead Cells (AID 961); conditions: LYMP1-003 lymphoblastoid cells, dead-cell protease fluorescence; series mostly up to 92.2 µM; also: nearly all actives have a fitted effect of over 70% in size
How it was run: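 LYMP1-003 lymphoblastoid, 2500 cells/well, 5 hr settle then 16 hr cpd at 37 C; MultiTox-Fluor reagent 60 min RT; Ex/Em 485/520 dead-cell signal; norm. DMSO = 0%, 15 uM tetraoctylammonium bromide = 100%; Hill AC50.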

[17] = Cell Viability - LYMP2-023 (AID 975); conditions: LYMP2-023 lymphoblastoid cell viability; series mostly up to 92.2 µM;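 also: cellular ATP measured by luciferase luminescence as viability proxy; cells exposed to compound for 24 hours at 37 °C; plate controls were DMSO only for no effect and 92 µM tetraoctylammonium bromide control for full effect; nearly all actives have a fitted effect of over 55% in size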
How it was run: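 LYMP2-023 human lymphoblastoid cells, 2500/well, preincubated 5 hr at 37 C, then compound-treated 24 hr at 37 C in complete medium. CellTiter-Glo luminescence (ATP) after 30 min at room temperature; AC50 from Hill-equation fits; tetraoctylammonium bromide positive control.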

[18] = Cell Viability - LYMP2-008 (AID 980); conditions: LYMP2-008 lymphoblastoid cell viability, qHTS; series mostly up to 92.2 µM;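 also: cells exposed to compound for 24 h at 37 °C; % is scaled to controls: 0 for no effect and ±100 for the full control effect; nearly all actives have a fitted effect of over 60% in size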
How it was run: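 LYMP2-008 lymphoblastoid cells (2500/well) plated 5 h, then treated 24 h at 37 C in complete medium. Viability read as intracellular ATP by CellTiter-Glo luminescence after 30 min at room temperature; AC50 from Hill fits.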

[19] = qHTS Assay for Identification of Small Molecule Inducers of Hypoxia Response (AID 2120; active = well fitted curve in the direction sought with a large enough effect in the signal ratio, with a control signal flat, not every such curve was filed as active; the % refers to the signal ratio; also: 0% is about no effect); conditions: hypoxia response reporter cells, beta-lactamase ratio readout; series mostly up to 104 µM
How it was run: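 HRE-bla ME-180 cells in Opti-MEM with 0.5% dialyzed FBS, pre-plated 4-5 h, then compound titration for 17 h at 37 degrees Celsius. CCF4 loaded 2.5 h at room temperature; 460/530 nm ratio gave %Activity and AC50 for induction.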

[20] = qHTS assay for cell viability of HEK293 cells (AID 743288); conditions: ATP luminescence (CellTiter-Glo), 18 h, hits give low values; also: % is scaled to controls: 0 for no effect and ±100 for the full control effect; nearly all actives have a fitted effect of over 50% in size
How it was run: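 Parental HEK293 cells, 2,000 per well, preincubated at least 5 h at 37 C, then exposed to compounds in DMSO for 18 h at 37 C. Viability by CellTiter-Glo ATP luminescence after 30 min at room temperature.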

Cc1cccc(N)c1C
inactive: Potency [1] > 92 µM | Potency [2] > 92 µM | Potency [3] > 92 µM | Potency [4] > 92 µM | Potency [5] > 92 µM | Potency [6] > 92 µM | Potency [7] | outcome [8] | outcome [9] | outcome [10] | outcome [11] | Potency [12] | Potency [13] | outcome [14] | outcome [15] | Potency [16] | Potency [17] | Potency [18] | Potency [19] | max response [20] -7.16%

BrC(Br)Br
inactive: Potency [1] > 92 µM | Potency [2] > 92 µM | Potency [3] > 92 µM | Potency [4] > 92 µM | Potency [5] > 92 µM | Potency [6] > 92 µM | Potency [7] | outcome [8] | outcome [9] | outcome [10] | outcome [11] | Potency [12] | Potency [13] | outcome [14] | outcome [15] | Potency [16] | Potency [17] | Potency [18] | Potency [19] | max response [20] -3.11%

CCN(CC)N=O
inactive: Potency [1] > 92 µM | Potency [2] > 92 µM | Potency [3] > 92 µM | Potency [4] > 92 µM | Potency [5] > 92 µM | Potency [6] > 92 µM | Potency [7] | outcome [8] | outcome [9] | outcome [10] | outcome [11] | Potency [12] | Potency [13] | outcome [14] | outcome [15] | Potency [16] | Potency [17] | Potency [18] | Potency [19] | max response [20] 1.5%

CCCCOCC1CO1 (centres undefined)
inactive: Potency [1] > 92 µM | Potency [2] > 92 µM | Potency [3] > 92 µM | Potency [4] > 92 µM | Potency [5] > 92 µM | Potency [6] > 92 µM | Potency [7] | outcome [8] | outcome [9] | outcome [10] | outcome [11] | Potency [12] | Potency [13] | outcome [14] | outcome [15] | Potency [16] | Potency [17] | Potency [18] | Potency [19] | max response [20] -19.5%

Nc1ccc(Cl)c(Cl)c1
inactive: Potency [1] > 92 µM | Potency [2] > 92 µM | Potency [3] > 92 µM | Potency [4] > 92 µM | Potency [5] > 92 µM | Potency [6] > 92 µM | Potency [7] | outcome [8] | outcome [9] | outcome [10] | outcome [11] | Potency [12] | Potency [13] | outcome [14] | outcome [15] | Potency [16] | Potency [17] | Potency [18] | Potency [19] | max response [20] -1.26%

OCCCCO
inactive: Potency [1] > 92 µM | Potency [2] > 92 µM | Potency [3] > 92 µM | Potency [4] > 92 µM | Potency [5] > 92 µM | Potency [6] > 92 µM | Potency [7] | outcome [8] | outcome [9] | outcome [10] | outcome [11] | Potency [12] | Potency [13] | outcome [14] | outcome [15] | Potency [16] | Potency [17] | Potency [18] | Potency [19] | max response [20] -3.14%

c1ccc(Nc2ccc(Nc3ccccc3)cc2)cc1
inactive: Potency [1] > 92 µM | Potency [2] > 92 µM | Potency [3] > 92 µM | Potency [4] > 92 µM | Potency [5] > 92 µM | Potency [6] > 92 µM | Potency [7] | outcome [8] | outcome [9] | outcome [10] | outcome [11] | Potency [12] | Potency [13] | outcome [14] | outcome [15] | Potency [16] | Potency [17] | Potency [18] | Potency [19] | max response [20] -19.5%

ClC(Cl)C(Cl)Cl
inactive: Potency [1] > 92 µM | Potency [2] > 92 µM | Potency [3] > 92 µM | Potency [4] > 92 µM | Potency [6] > 92 µM | Potency [7] | outcome [8] | outcome [9] | outcome [10] | outcome [11] | Potency [12] | Potency [13] | outcome [14] | outcome [15] | Potency [16] | Potency [17] | Potency [18] | Potency [19] | max response [20] -11.3%
